KCNH2 3.1 inh: qHTS for Inhibitors of KCHN2 3.1: Mutant qHTS; U2OS KCNH2 3.1, thallium flux FluxOr; hits give low values; activity change, % (tested at about 1.8 µM); AID 720553, 2013; 0.95% of 340,000 active;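 active = maximum activity change below -70%; inconclusive = maximum activity change from -70% to -50%; inactive = maximum activity change above -50%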;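 note: thallium influx rate constant from kinetic fluorescence after stimulation buffer; % is set by controls: 0 for no effect and ±100 for the full control effect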
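Virally transduced U2OS (3.1 isoform, 4 h infection in dark at RT) → overnight 37 C → FluxOr + Red40 in HBSS/HEPES, 45 min → stimulation buffer, 2 min kinetic read → rate constant vs DMSO controls.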
ClpP mod: qHTS Assay for Activators of ClpP; ATP-dependent Clp protease proteolytic subunit (Bacillus subtilis (strain 168)), P80244; purified B. subtilis ClpP, FRET peptide cleavage, 20 min; Potency, µM (highest dose often 57.5 µM), for inactives: at the top dose activity change, negative = active; 1.9% of 340,000 active; AID 651965, 2013; active = well fitted falling curve with a large enough effect; inconclusive = small, poorly fitted or top-dose-only effect; inactive = no such curve, though single readings can be large or run the other way; note: potency is the fitted concentration of half-maximal effect; the source files actives as falling curves though it sought activators and does not explain the sign; nearly all actives have a fitted effect of over 65% in size
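FRET quenching reversal measured ClpP activation: 10 microg/mL B. subtilis ClpP at pH 8 with the FRET-FV decapeptide, read at 430 nm after 320 nm excitation. The 20-min minus 0-min signal was scaled between DMSO/no-enzyme wells and ADEP (5.8 microM final).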
p53 reactivator: qHTS assay for re-activators of p53 using a Luc reporter; H1299 p53-A138V BP100-luciferase reporter, luminescence, 24 h; 0.063% of 320,000 active; Potency, µM (top dose mostly 92.2 µM), for inactives: at the highest dose activity change, positive = activation, hits mostly activators; AID 504706, 2011; active = well fitted activation curve with a large enough effect; inconclusive = small, poorly fitted or top-dose-only effect; inactive = no such curve, though single readings can be large or run the other way; note: potency is the fitted concentration of half-maximal effect; % of control where 0% means no effect; nearly all actives have a fitted effect of over 45% in size
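H1299 (p53-null), stable ts p53-A138V + BP100-Luc; 1000 cells/well, Opti-MEM/10% FBS; cpd 4 pt, 1:5; 24 h, 37 deg C, 5% CO2; detection reagent 10 min RT; luminescence.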
TRPV1 PAM: HTS Assay for Compounds that Act as Potentiators of the Vanilloid Receptor 1. 0.02% of 320,000 active. Transient receptor potential cation channel subfamily V member 1 (Homo sapiens), Q8NER1. potentiation, % at 8.33 µM. TRPV1-expressing cells, Fluo-8 calcium influx, capsaicin EC20 potentiation; in the data active = potentiation above about 80%; inconclusive = between about 30% and that limit; note: 0% is about no effect
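Fluo-8 calcium influx in TRPV1-expressing cells, kinetic read (ex 480/em 520 nm). Compound added and read 3 min for agonist activity, followed by capsaicin at EC20 final and 2 min further read for enhancement.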
hERG WT inh: qHTS for Inhibitors of KCHN2 3.1: Wildtype qHTS; Voltage-gated inwardly rectifying potassium channel KCNH2 (Homo sapiens), Q12809; U2OS, BacMam KCNH2, thallium flux FluxOr; hits give low values; activity change, % at 1.84 µM; 0.37% of 340,000 active;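 active = maximum activity change below -70%; inconclusive = maximum activity change between -70% and -50%; inactive = maximum activity change above -50%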; note: % is set by controls: 0 for no effect and ±100 for the full control effect
Target sequence (Q12809 whole entry, looked up): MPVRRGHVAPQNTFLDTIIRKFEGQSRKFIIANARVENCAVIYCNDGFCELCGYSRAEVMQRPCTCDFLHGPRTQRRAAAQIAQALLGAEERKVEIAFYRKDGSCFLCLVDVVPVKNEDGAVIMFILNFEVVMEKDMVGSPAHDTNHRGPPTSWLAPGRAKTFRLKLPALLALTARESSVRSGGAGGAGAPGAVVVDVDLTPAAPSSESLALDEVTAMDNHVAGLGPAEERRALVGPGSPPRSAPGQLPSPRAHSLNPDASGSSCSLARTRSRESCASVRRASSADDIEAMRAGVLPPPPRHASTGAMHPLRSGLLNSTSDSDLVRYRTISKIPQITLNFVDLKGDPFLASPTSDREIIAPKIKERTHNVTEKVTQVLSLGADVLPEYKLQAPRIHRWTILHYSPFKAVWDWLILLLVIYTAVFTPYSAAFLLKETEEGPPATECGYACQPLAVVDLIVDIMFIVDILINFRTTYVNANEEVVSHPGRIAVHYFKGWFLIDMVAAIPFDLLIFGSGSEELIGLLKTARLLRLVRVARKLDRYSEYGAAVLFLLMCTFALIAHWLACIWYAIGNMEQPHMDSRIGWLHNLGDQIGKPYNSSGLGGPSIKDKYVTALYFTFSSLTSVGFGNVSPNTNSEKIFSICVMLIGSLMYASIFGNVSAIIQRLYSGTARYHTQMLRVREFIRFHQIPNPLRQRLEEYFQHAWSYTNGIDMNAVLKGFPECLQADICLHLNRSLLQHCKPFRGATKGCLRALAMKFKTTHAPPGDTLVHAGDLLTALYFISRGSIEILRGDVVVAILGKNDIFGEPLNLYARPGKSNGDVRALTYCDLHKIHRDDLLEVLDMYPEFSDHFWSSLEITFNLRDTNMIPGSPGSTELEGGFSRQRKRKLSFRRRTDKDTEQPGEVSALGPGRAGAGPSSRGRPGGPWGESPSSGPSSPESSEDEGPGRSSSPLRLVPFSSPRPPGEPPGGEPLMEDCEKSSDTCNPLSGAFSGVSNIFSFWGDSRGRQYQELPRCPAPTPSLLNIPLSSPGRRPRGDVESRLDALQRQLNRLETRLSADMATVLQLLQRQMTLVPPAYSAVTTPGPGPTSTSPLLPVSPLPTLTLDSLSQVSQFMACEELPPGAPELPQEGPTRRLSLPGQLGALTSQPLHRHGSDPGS
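U2OS cells transduced with wild-type KCNH2 virus are loaded with FluxOr dye for 45 min, and thallium flux is measured in kinetic reads before and after stimulation buffer. Rate constants are normalized to DMSO controls.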
TRPV1 agonist: HTS Assay for Compounds that Act as Agonists of the Vanilloid Receptor 1; 0.19% of 320,000 active; Transient receptor potential cation channel subfamily V member 1 (Homo sapiens), Q8NER1; TRPV1-expressing cells, Fluo-8 calcium influx, agonist mode; activation, % at 8.33 µM; in the data active = activation above about 80%; inconclusive = between about 30% and that limit; note: 0% is about no effect
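TRPV1-expressing cells were cultured overnight at 35.5C and loaded with Fluo-8 calcium dye for 40 to 90 min at room temperature. After a 10 s baseline, compound was added and calcium influx was read kinetically for 3 min (ex 480/em 520 nm).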
Active calls of the source: *; i = inactive; ? = inconclusive; / = no result given; ! = a repeat was not active. The list is not random: actives were taken first. Their share in the collection is about 2.6%.

SMILES	KCNH2 3.1 inh	ClpP mod	p53 reactivator	TRPV1 PAM	hERG WT inh	TRPV1 agonist
COCCCN1C(=O)C(=O)/C(=C(/O)c2ccc3c(c2)OCCO3)C1c1ccc(C(=O)OC)cc1 (configuration not stated)	2	32µM*	3%	-5	0	-2
COc1cccc(OC(=O)CSc2nnc(-c3ccc4c(c3)OCO4)o2)c1	/	-4%	/	/	/	/
COC(=O)c1ccccc1NC1CC(=O)N(c2c(C)cccc2C)C1=O (configuration not stated)	-2	8.9µM*	18%	-12	-13	7
CCCCn1nc(NC(=O)COC)c2cc3ccc(C)cc3nc21	16	-21%	-3%	-22	0	89*
Cc1ccc(-c2nc3ccccc3n3c(C)nnc23)cc1	/	/	-28%	3	/	1
OCC(CO)c1cnnc2ccccc12	-12	1%	/	/	-2	/
COCCN(C(=O)COC(=O)/C=C/c1ccc(SC)cc1)c1c(N)n(Cc2ccccc2)c(=O)[nH]c1=O	0	22µM*	/	/	-19	/
O=C(Nc1ccc2c(c1)OCO2)C1CCN(C(=O)CSc2ncnc3ccccc23)CC1	-6	-3%	?	-8	6	81*
CCCCc1nc(NCCNC(=O)c2ccco2)c(C#N)c2c1CSC(C)(C)C2	-29	25µM*	-1%	-10	-5	?
CCOc1ccccc1Nc1cc2n(c(=O)n1)CCc1cc(OC)c(OC)cc1-2	-4	/	-5%	-3	-4	6
O=C(NCc1ccccc1)C1c2ccccc2OCC(=O)N1CC(F)(F)F (configuration not stated)	/	-2%	/	/	/	/
COc1ccccc1N1CCN(S(=O)(=O)c2c(C)sc3ncn(CC(=O)Nc4ccc(C(F)(F)F)cc4)c(=O)c23)CC1	/	0%	/	/	/	/
COCCN(C(C)=O)c1nnc(-c2ccccn2)s1	30	?	5%	8	-12	-1
CNC(=O)c1cc(-c2cccs2)on1	/	-8%	/	/	/	/
CCCc1cc(C(=O)O)c2ccccc2n1	6	-2%	-1%	20	8	-1
COC(=O)c1ccc2c(=O)n(CCCCCC(=O)NCc3ccccn3)c(=O)[nH]c2c1	4	32µM*	0%	3	-13	-2
COC(=O)c1ccccc1NC(=O)c1ccc(COc2cc(C)cc(C)c2)o1	-8	20µM*!	16%	16	-3	7
Cn1nnc2c(NCCc3ccccc3)ncnc21	/	-1%	/	/	/	/
CCCCCCSc1ccc(-c2nc3ccc(C)cn3c2NCc2ccccc2)cc1	-16	4%	8%	?	10	?
O=C1/C(=C/c2cccc([N+](=O)[O-])c2)CCc2ccccc21	0	0%	?	20	-4	5
COc1ccc(C2NC(=S)NC(C)=C2C(=O)N2CCOCC2)cc1 (configuration not stated)	3	-8%	2%	3	-278*	-1
COC(=O)c1ccc(NC(=O)Cn2c(=O)oc3ccccc32)cc1	/	0%	/	/	/	/
COc1ccc(NC(=O)CCC(=O)Nc2ccc3nc(N4CCOCC4)cc(C)c3c2)c(OC)c1	6	/	9%	-15	-4	0
COc1ccccc1C(NC(C)=O)c1c(O)ccc2ccc(O)cc12 (configuration not stated)	1	/	/	/	-1	/
CCN1CCN(c2oc(-c3ccc(COc4ccc(C)cc4)o3)nc2C#N)CC1	/	32µM*	/	/	/	/
SMILES	KCNH2 3.1 inh	ClpP mod	p53 reactivator	TRPV1 PAM	hERG WT inh	TRPV1 agonist
COc1cccc(NC(=O)CSc2nc3c(oc4ccccc43)c(=O)n2Cc2ccco2)c1	/	-26%	/	/	/	/
COc1ccc2nc(C)c3c(c2c1)OC(C)C3 (configuration not stated)	3	?	-4%	-12	-5	12
CCN(CC)CCCN(C(=O)c1ccc(Br)cc1)c1nc(-c2ccc(OC)cc2)cs1	-109*	/	-5%	4	-135*	-2
CCOC(=O)c1nn(-c2ccc(Br)cc2)cc1C(=O)c1cccc2ccccc12	-104*	0%	14%	-4	-4	-1
O=C(NCCc1ccc(Cl)cc1)c1ccc(CS(=O)(=O)Cc2ccccc2F)o1	/	1%	/	/	/	/
O=C(N/N=C/c1ccc(O)cc1)/C(=C/c1ccccc1)CCO	-88*	-7%	17%	17	-3	-3
O=C(C[n+]1cccc2cc(Cl)ccc21)c1ccc2ccccc2c1	/	-2%	/	/	/	/
COc1cc2nc(Cl)nc(NC3CCN(Cc4ccccc4)CC3)c2cc1OC	/	0%	/	/	/	/
CSc1nc2c(c(=O)[nH]1)C(c1cccs1)C1=C(CCCC1=O)N2 (configuration not stated)	10	22µM*	4%	-1	4	2
CCc1c(C)nc2[nH]ncn2c1=O	-6	-3%	/	/	31	/
Cc1c(NS(=O)(=O)c2cccs2)cccc1-c1nc2cccnc2s1	-87*	5%	8%	17	-3	1
CCOc1ccccc1Oc1coc2cc(O)ccc2c1=O	16	32µM*	?	1	-17	-1
Cc1ccc(-c2cc(C(=O)NCCCN3CCCC3)c3ccccc3n2)cc1C	-18	/	-4%	6	13	3
N#C/C(=C\c1c(N2CCC(C(N)=O)CC2)nc2ccccn2c1=O)C(=O)NCc1ccco1	10	25µM*	-2%	-4	-33	-8
CC(=O)c1cccc(CN2CCC(C(=O)Nc3ccc(-c4cccc(C)c4)cc3)CC2)c1	-101*	/	9%	3	-13	-3
COC(=O)CN1C(=S)N(Cc2ccccc2)C(=O)C1CC(=O)Nc1ccc(OC)cc1 (configuration not stated)	-4	1%	-1%	-19	-4	19
Cc1ccc2occ(/C=C/C(=O)c3ccccc3O)c(=O)c2c1	9	16µM*	4%	-9	0	9
CCOC(=O)c1ccc(COC(=O)CCc2nc3ccccc3[nH]c2=O)o1	-12	32µM*	2%	15	1	4
O=C(CCN1CCN(c2ccc([N+](=O)[O-])cc2)CC1)c1ccc(Cl)cc1	-113*	/	2%	3	-77*	1
